Data as given in PubChem BioAssay AID1159580 (chemical genetic matrix, 2015).
In all, about 5,500 compounds went through this assay and about 2,000 (36%) were called active. Roughly 18% stayed inconclusive and do not appear here. Cut-off read from the data, not from the text of the source: active = normalized growth mostly below about 0.91 (no sharp cut-off); inconclusive = no clear call, values can overlap the other calls; inactive = mostly above about 0.92. The list shows a part of the results.

Experiment: chemical genetic growth profiling, strain panel (AID 1159580);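 note: tested at 20 µM; growth read once vehicle control cultures reached saturation at 30 °C; 1 = growth at the plate median or of vehicle wells; lower values mean less growth of the strain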
Conditions: S. cerevisiae deletion strains, growth OD

Measured: normalized growth

O=c1[nH]c2cc([N+](=O)[O-])c([N+](=O)[O-])cc2[nH]c1=O
inactive: locus YAL013W, strain DEP1, stronger effect = lower value 0.998 | locus YAL040C, strain CLN3, stronger effect = lower value 1.03 | locus YCL061C, strain MRC1 (second series), stronger effect = lower value 1 | locus YDR363W, strain ESC2, stronger effect = lower value 0.986 | locus YER002W, strain NOP16, stronger effect = lower value 0.996 | locus YGR078C, strain PAC10, stronger effect = lower value 1 | locus YGR229C, strain SMI1, stronger effect = lower value 0.977 | locus YJR075W, strain HOC1, stronger effect = lower value 0.987 | locus YMR263W, strain SAP30, stronger effect = lower value 1 | locus YNL128W, strain TEP1, stronger effect = lower value 1.01 | locus YNL153C, strain GIM3, stronger effect = lower value 1.01 | locus YNL175C, strain NOP13, stronger effect = lower value 1.01 | locus YNL197C, strain WHI3, stronger effect = lower value 0.989 | locus YNL224C, strain SQS1, stronger effect = lower value 0.989 | locus YNL322C, strain KRE1, stronger effect = lower value 0.986 | locus YOR083W, strain WHI5 (second series), stronger effect = lower value 0.969 | locus YPL055C, strain LGE1, stronger effect = lower value 0.988 | locus YPL241C, strain CIN2, stronger effect = lower value 1
